# Screens as filed in PubChem.
# AHR act = human AHR activation | P35869 | AHR-responsive luciferase reporter cells, luminescence | activation, % at 5 µM | 2.5% of 320,000 active | AID 2796; in the data active = activation above about 47%;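 note: 0% = vehicle wells and 100% = reference agonist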
# KLK7 zymogen act = activates the human kallikrein-7 zymogen; activation, % at 7 µM; AID 652039; purified proKLK7, EDANS-DABCYL substrate fluorescence; 100% is mature enzyme control, 0% vehicle; P49862; 0.9% of 370,000 active;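 active = activation above the mean of all tested compounds plus 3 SD, computed per campaign excluding outliers beyond control limits, cut at about 13% in these data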
# ADAM17 inh = inhibitors of human ADAM17 | recombinant ADAM17, EDANS/DABCYL FRET peptide cleavage | inhibition, % at 6.95 µM | 0.83% of 370,000 active;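 active = inhibition above the mean of compounds lying between control limits plus 3 SD, set per campaign, cut at about 8.5% in these data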;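 note: 0% = DMSO-only wells as the low control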
# rCAG RNA binder = binds r(CAG) RNA repeats; r(CAG) RNA repeat, TO-PRO-1 dye displacement fluorescence; inhibition, % at 3 µM; 1.3% of 370,000 active; AID 651821;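 active = inhibition above the plate cutoff, the mean of all test compounds on that plate plus 3 SD, cut at about 35% in these data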;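 note: 0% = DMSO alone and 100% = 100 µM mitoxantrone as full dye displacement; higher means more dye released from RNA so lower well fluorescence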
# NR3A LBD binder = modulators (binders) of human NR3A ligand-binding domain. 2.5% of 340,000 active. AID 1259313. NR3A LBD differential scanning fluorimetry, Tm shift; 0% = protein alone, 100% = glycine-bound protein. Tm shift relative to glycine control, % at 25 µM;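 active = melting temperature shift of at least 10% of the positive control shift, at one fixed dose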
# ADAM10 inh = inhibits human ADAM10 | O14672 | recombinant ADAM10, EDANS/DABCYL FRET peptide cleavage, 3 h | inhibition, % at 7 µM | 0.62% of 370,000 active;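 active = inhibition above a per-campaign cutoff equal to the mean of compounds falling between control-based bounds plus 3 SD, cut at about 20% in these data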;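 note: 0% = DMSO wells while the 100% control is not disclosed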
# Target sequence (O14672 214-748 limits assumed): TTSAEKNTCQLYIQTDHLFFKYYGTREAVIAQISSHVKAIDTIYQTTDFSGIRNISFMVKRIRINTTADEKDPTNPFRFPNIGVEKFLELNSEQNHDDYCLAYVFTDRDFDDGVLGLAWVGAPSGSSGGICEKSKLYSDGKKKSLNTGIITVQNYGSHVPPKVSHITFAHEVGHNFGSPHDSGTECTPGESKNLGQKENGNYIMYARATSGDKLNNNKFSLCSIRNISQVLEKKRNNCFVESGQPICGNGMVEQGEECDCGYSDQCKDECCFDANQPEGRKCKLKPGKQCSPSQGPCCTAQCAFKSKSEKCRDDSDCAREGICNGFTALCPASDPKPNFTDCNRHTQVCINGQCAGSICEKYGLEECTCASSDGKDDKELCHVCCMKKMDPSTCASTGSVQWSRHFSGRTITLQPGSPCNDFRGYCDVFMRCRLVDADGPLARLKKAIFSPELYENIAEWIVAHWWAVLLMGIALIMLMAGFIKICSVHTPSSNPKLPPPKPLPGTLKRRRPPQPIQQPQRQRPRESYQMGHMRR
# * = called active by the depositor; . = no result given. The list is not random: actives were taken first. Their share in the collection is about 7%.
SMILES,AHR act,KLK7 zymogen act,ADAM17 inh,rCAG RNA binder,NR3A LBD binder,ADAM10 inh
O=C(N/N=C/c1ccc(O)cc1)Nc1cccc2nsnc12,8.7,0.4,-4.6,21.4,16.7*,-3.0
Cc1ccc(NC(=S)NC(NC(=O)c2ccccc2)C(Cl)(Cl)Cl)c(C)c1 (configuration not stated),6.0,-0.8,4.8,7.3,14.9*,16.1
CCN1CCN(Cc2ccc(NC(=O)c3cc(NC(=O)C(=O)c4c[nH]c5ccccc45)cc(OC)c3)cc2C(F)(F)F)CC1,1.3,-2.9,9.0*,14.8,-17.6,22.2*
Cc1cc(Br)c2nc(-c3ccc(F)cc3)c(Cc3cccc(Cl)c3)n2c1,.,-0.8,-2.8,9.2,.,-8.9
CCOc1ccc(C(=O)NCC(=O)OCc2c(F)cccc2Cl)cc1OCC,1.8,-0.1,-4.0,-9.1,13.7*,-4.6
COc1cc(NC(=O)c2ccc(NS(=O)(=O)c3c(C)noc3C)cc2)cc(OC)c1,6.8,0.9,-2.3,17.8,19.1*,-0.9
CN1CCCN(C(=O)C2CCCN(C(=O)c3ccc4c(c3)NC(=O)CS4)C2)CC1 (configuration not stated),.,0.1,-1.2,1.3,.,3.3
CCc1nc(N)nc(N)c1-c1ccc(N(C)Cc2ccccc2)c([N+](=O)[O-])c1,.,-0.8,1.4,-0.7,12.6*,-6.3
O=C1CC(c2ccccc2)CC(O)=C1C=Nc1cccc(Cl)c1 (configuration not stated),47.9*,-0.6,1.0,-0.1,-1.9,-0.9
FC(F)(F)c1cnc(COc2ccc(Cl)cc2Cl)c(Cl)c1,-2.0,0.0,1.8,1.9,15.4*,3.7
O=C(Nc1cccnc1)c1ccc2ccccc2c1O,47.7*,-0.2,-12.8,9.2,-6.5,-25.7
Cc1cc(Nc2ccccc2)nc(-c2ccccc2O)n1,19.7,2.0,-6.5,16.1,10.7*,-17.2
CCN(CC)S(=O)(=O)c1ccc(OC)c(NC(=O)COc2ccc3c(C)cc(=O)oc3c2)c1,4.2,-1.7,-35.4,11.2,11.4*,-105.8
C=CCOc1c(CNc2ccc(S(N)(=O)=O)cc2)cccc1OC,8.4,-0.5,3.1,2.5,0.9,3.6
O=C(c1ccc(Br)o1)N1CCN(c2ncccn2)CC1,58.7*,-0.5,-1.3,0.8,0.6,1.4
N#CCSc1nnc(CNc2cccc(Cl)c2)o1,5.8,-0.1,-5.6,-2.0,14.2*,-2.0
Cc1ccc(NC(=O)Nc2ccc(Cl)cn2)cc1,.,0.1,-8.0,1.0,-13.8,-2.1
C/C(=N/NC(=O)c1ccc2c(c1)OCO2)c1cccc([N+](=O)[O-])c1,34.1,0.4,-0.4,-0.1,1.1,-0.1
CC(C)Sc1nc2c(cnn2-c2ccccc2)c(=O)[nH]1,24.2,-0.2,0.9,3.5,-1.3,-1.3
COc1ccccc1/C=N/Nc1cc(C)nc(N2CCOCC2)n1,51.1*,-0.2,-3.3,-3.0,0.3,-5.6
O=C(NN=C1c2ccccc2-c2ccccc21)c1ccccc1,59.3*,1.8,-2.2,3.6,1.1,0.8
Cc1ccccc1NC(=O)N(C)[C@H]1C[C@H]2c3[nH]c4c(-c5ccccc5)cccc4c3CCN2C[C@H]1[C@H](C)O,.,1.0,-5.4,11.5,.,-43.3
CC(=O)NNC(=O)c1[nH]c2ccc(Br)cc2c1-c1ccccc1,.,-1.0,3.0,4.7,-6.3,12.3
O=C(OCc1cn(Cc2cccc(F)c2)nn1)N1CCOCC1,.,-0.1,-0.5,2.2,.,-0.2
C/C(=N\N=C1\NC(=O)CC(C(=O)O)S1)c1cccs1 (configuration not stated),2.9,0.1,-1.6,-2.5,0.1,1.3
SMILES,AHR act,KLK7 zymogen act,ADAM17 inh,rCAG RNA binder,NR3A LBD binder,ADAM10 inh
CN(c1ccc(NC(=O)CCc2c[nH]c3ccccc23)cc1)c1ccccn1,.,0.3,2.8,8.9,.,2.8
O=C(CN1CCc2onc(-c3cccc(-n4cc(CO)nn4)c3)c2C1=O)N1CCOCC1,.,-0.2,0.8,2.2,.,-2.6
O=c1cc(-c2ccccc2F)oc2ccccc12,1.9,0.1,-2.0,2.7,1.2,3.8
O=[N+]([O-])c1cccc(/C=C/c2nc[nH]c2[N+](=O)[O-])c1,2.4,-0.1,-1.1,1.7,15.9*,2.1
O=C(NCC1OCCCN1S(=O)(=O)c1cc(F)ccc1F)C(=O)NC1CCCCC1 (configuration not stated),1.0,0.9,-4.0,-1.1,2.3,-2.8
CCOc1ccccc1-c1nc(C(N)=O)c2[nH]c(=O)n(-c3cccc(C)c3)c2n1,63.9*,-5.5,-10.2,3.1,4.8,-49.2
COc1ccc(C(=O)Nc2ccc(Cl)cn2)cc1Cl,16.3,0.7,-0.8,-0.1,29.6*,7.2
